DRD3 agonist: activates the human D3 dopamine receptor. P35462. D3R DiscoveRx beta-arrestin cells, luminescence, 90 min. max activation, %. 410,000 compounds, 0.58% hits. AID 652048; in the data active = max activation above about 30%; note: 0% is about no effect
Target sequence (P35462 whole entry, looked up): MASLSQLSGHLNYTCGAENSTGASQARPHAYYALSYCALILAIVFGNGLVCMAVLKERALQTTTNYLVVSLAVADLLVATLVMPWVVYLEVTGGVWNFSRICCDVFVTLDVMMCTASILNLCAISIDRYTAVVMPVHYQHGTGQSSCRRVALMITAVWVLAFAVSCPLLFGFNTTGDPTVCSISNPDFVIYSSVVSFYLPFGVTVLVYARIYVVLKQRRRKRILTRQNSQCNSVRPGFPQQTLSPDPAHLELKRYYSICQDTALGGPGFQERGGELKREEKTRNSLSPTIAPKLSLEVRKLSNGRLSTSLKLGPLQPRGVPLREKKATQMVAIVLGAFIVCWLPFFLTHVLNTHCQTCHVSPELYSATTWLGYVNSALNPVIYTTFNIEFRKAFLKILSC
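Agonist-mode cell screen: cells plated at 1500/well and incubated overnight at 37 °C, then exposed to library compounds for 90 min at 37 °C. Detection reagent was added for 30–60 min at room temperature, and luminescence was read.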
MCF10A rereplic: inducers of DNA re-replication in MCF 10A breast cells; MCF 10A DNA re-replication, Hoechst nuclear intensity, 48 h; AID 624296; 350,000 compounds, 2.9% hits; Potency, µM (doses to about 46.1 µM), for the others: at the top dose activity, positive = re-replication, hits mostly activators; note: potency is the fitted concentration of half-maximal effect; % of control where 0% means no effect; nearly all actives have a fitted effect of over 50% in size
KB-3-1 tox: KB-3-1 parental cell cytotoxicity | KB-3-1 viability, CellTiter-Glo ATP luminescence, 72 h | Potency, µM (titrated, usually from 46.1 µM), hits mostly cytotoxic | 400,000 compounds, 1.4% hits | AID 1347075; note: potency is the fitted concentration of half-maximal effect; % is set by controls: 0 for no effect and ±100 for the full control effect; nearly all actives have a fitted effect of over 60% in size
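Parental KB-3-1 viability, qHTS format: 72 h compound exposure, 37 °C; CellTiter-Glo; media-only wells and DMSO plates as controls; concentration-effect fits on corrected data.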
KB-V1 MDR tox: KB-V1 MDR subline cytotoxicity | KB-V1 MDR cells viability, CellTiter-Glo, 72 h | Potency, µM (series often up to 46.1 µM), actives largely listed as cytotoxic | 400,000 compounds, 3.4% hits | AID 1347076; note: potency is the fitted concentration of half-maximal effect; % is set by controls: 0 for no effect and ±100 for the full control effect; nearly all actives have a fitted effect of over 60% in size
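Potencies derive from concentration-effect curves fitted to normalized luminescence (CellTiter-Glo) of KB-V1 cells treated for 72 h at 37 degrees C in phenol-red-free DMEM containing 10% FBS.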
DRD3 antagonist: blocks the human D3 dopamine receptor. max response, negative = inhibition, %. D3R cells, DiscoveRx beta-arrestin luminescence, antagonist mode; hits give low values. 360,000 compounds, 2.5% hits. P35462; in the data active = max response below about -50%; inconclusive = no clear call, values can overlap the other calls; note: % is set by controls: 0 for no effect and ±100 for the full control effect
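Cells expressing the human receptor were seeded at 1500 cells/well, incubated overnight at 37 degrees C in 5% CO2, then exposed to library compounds with dopamine controls for 90 minutes at 37 degrees C before luminescent detection.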
SW480 rereplic: induces DNA re-replication in SW480 colon adenocarcinoma cells. Potency, µM (highest dose often 46.1 µM), for the others: at the top dose re-replication activation, most hits filed as activators. AID 624297. SW480 DNA re-replication, Hoechst DNA content imaging, 48 h. 340,000 compounds, 1.8% hits; note: potency is the fitted concentration of half-maximal effect; % of control where 0% means no effect; nearly all actives have a fitted effect of over 55% in size
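Compounds, transferred as 23 nL by pin tool, were incubated with cells for 48 hr; DNA content per nucleus was then quantified by Hoechst staining and fluorescence plate imaging.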
* hit, by the source's call; i = inactive; ? = inconclusive; . = no result given. In the library only some 8.9% were active in any assay of this set; here they are far more common. Unless noted, calls come from the whole dose curve; as a rule, active = well fitted curve in the direction sought with a large enough effect; inconclusive = small, poorly fitted or top-dose-only effect, or another doubt; inactive = no such curve, though single readings can be large; an effect the other way counts as inactive or inconclusive.

SMILES	DRD3 agonist	MCF10A rereplic	KB-3-1 tox	KB-V1 MDR tox	DRD3 antagonist	SW480 rereplic
CNS(=O)(=O)c1ccc(N2CCCC2)c([N+](=O)[O-])c1	2	1%	i	i	5	-20%
CCc1ccc(Nc2nnc(SCC(=O)Nc3ccc(C(=O)O)cc3)s2)cc1	0	-4%	i	i	2	-6%
O=C(/C=C/c1ccccc1)N1CCOCC1	2	5%	i	?	-7	-20%
Cc1cc(N2CCOCC2)nc2ccc(NC(=O)CCC(=O)N3CCN(c4cccc(C(F)(F)F)c4)CC3)cc12	-5	15µM*	?	?	55	19%
COc1ccc(C)cc1-n1c(SCC(=O)NCC2CCCO2)nc2c([nH]c3ccccc32)c1=O (stereo not drawn)	-6	6%	.	.	-3	6%
COc1ccc(CCN(C)c2ccc(C(N)=O)cc2[N+](=O)[O-])cc1OC	-6	-1%	i	i	-2	8%
CCc1ccccc1OCC(=O)NC1CCCC1	-5	2%	i	13µM*	-21	-7%
COc1cccc2c1OCC(CN1CCN(Cc3ccccc3)C(CCO)C1)=C2 (stereo not drawn)	-20	-1%	?	?	-94*	23%
COc1ccc(C2CC(=O)c3cnc(N4CCN(Cc5ccccc5)CC4)nc3C2)cc1 (stereo not drawn)	-10	16%	i	i	-20	14%
Cc1ccc(C(=O)c2cn(Cc3cccc(C)c3)c3nc(C)ccc3c2=O)cc1	9	.	i	i	.	.
CN(C)S(=O)(=O)c1ccc(-c2csc(N/N=C/c3ccc(O)cc3)n2)cc1	35*	?	21µM*	15µM*	60	-80%
C[n+]1ccccc1COc1ccc(C(C)(C)C)cc1	-9	22%	23µM*	?	95	-691%
CN1CCN(C(=S)SCc2nc(N)nc(Nc3ccc(F)cc3)n2)CC1	5	-1%	i	i	-8	-6%
CCOc1ccc(CSc2nc(C)cc(COC)c2C#N)cc1OCC	5	3%	i	i	26	?
CN(C)c1ccc(/C=C/C(=O)Nc2cccc([S+](=O)([O-])Nc3ccccc3F)c2)cc1	.	.	i	i	.	.
CCOC(=O)c1c(NC(=O)CSc2nnc(C)s2)sc2c1CCCCC2	1	4%	i	i	-12	-7%
O=C(Nc1sc2c(c1C(=O)O)CCCC2)c1ccc(F)cc1	0	-12%	?	i	0	7%
CN(C)CC/C=C1/c2ccc(F)cc2Sc2ccc(Cl)cc21	-10	-7%	i	i	-84*	-6%
CCc1ccccc1N1C(=O)N(Cc2ccc(C#N)cc2)c2ccccc2S1(=O)=O	-4	.	i	i	.	.
CCc1ccc(NC(=O)CCS(=O)(=O)c2ccc3c(c2)oc(=O)n3C)cc1	5	.	i	i	.	.
CCCCN(CC)CCCNC(=O)c1cc2c(=O)[nH]c3ccccc3c2n1C	-35	.	i	i	.	.
CCc1ccccc1NC(=O)c1ccc(=O)n(Cc2ccc(F)cc2)c1	2	.	i	i	.	.
O=C(Nc1ccc(F)cc1)c1oc2ccccc2c1NC(=O)C1CCCC1	3	9%	i	13µM*	30	-9%
COc1ccc(CNC(=O)c2cc3sccc3n2Cc2ccc(C)cc2)cc1	-11	.	i	i	.	.
O=C(N1CCN(c2ccccc2F)CC1)C12CC3CC(CC(C3)C1)C2	-1	?	i	18µM*	16	11%
O=C(CCCc1ccccc1)Nc1ccnn1C1CCN(Cc2ccccn2)CC1	-4	-1%	i	?	0	-8%
CC(=O)Nc1nc(-c2ccc3c(c2)CCN3C(=O)C2CC2)c(C)s1	-3	24%	?	15µM*	-1	?
O=C(NCCN1CCOCC1)c1cc(-c2ccc(Cl)cc2)on1	-8	-6%	i	21µM*	10	3%
OCC1OC(n2cnc3c(NCc4ccccc4O)ncnc32)C(O)C1O (stereo not drawn)	-7	?	?	10µM*	-28	2.3µM*
Cc1ccc(CN2CCSc3ccc(C(=O)N4CCN(c5ccc(Cl)cc5)CC4)cc32)cc1	1	.	i	?	.	.

From PubChem
